In PubChem BioAssay (NCATS):
Records with an inconclusive call do not appear. Activity calls are given as the source filed them. Unless noted, the call rests on the fitted dose curve; in most records, active means well fitted curve in the direction sought with a large enough effect; inconclusive means small, poorly fitted or top-dose-only effect, or another doubt; inactive means no such curve, though single readings can be large; an effect the other way counts as inactive or inconclusive.

Tests used:
[1] = biological target: Calcium and integrin-binding protein 1 (Homo sapiens) (UniProt Q99828); experiment: Primary qHTS for Identification of Calcium Integrin Binding Protein 1 (CIB1) Competitor (AID 1508620);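 further: GST tagged CIB1 binding a fluorescein labelled alphaIIb integrin peptide tracer; top concentration of the series differs between compounds; on the % scale 0 is the no-effect control and ±100 the full control effect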
Calcium and integrin-binding protein 1 (Homo sapiens), sequence (Q99828 whole entry, looked up): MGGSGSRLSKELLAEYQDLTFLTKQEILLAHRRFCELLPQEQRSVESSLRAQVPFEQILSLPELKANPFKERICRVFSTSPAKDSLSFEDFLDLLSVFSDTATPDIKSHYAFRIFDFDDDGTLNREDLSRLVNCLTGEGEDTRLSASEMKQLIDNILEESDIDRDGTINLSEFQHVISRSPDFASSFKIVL
Outline: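 CIB1-GST (1 uM final) and compound incubated 15 min at room temperature before adding FITC-alphaIIb peptide tracer (100 nM final). Competition for binding read by fluorescence polarization (ex 480, em 540) after another 15 min at room temperature.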

[2] = biological target: Rap guanine nucleotide exchange factor 3 (Homo sapiens) (UniProt O95398); experiment: Confirmatory qHTS for antagonist of cAMP-regulated guanine nucleotide exchange factor 3 (EPAC1) (AID 1645880);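 further: plate controls were DMSO only for no effect and full effect of the ATA control for full effect; nearly all actives have a fitted effect of over 55% in size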
Rap guanine nucleotide exchange factor 3 (Homo sapiens), sequence (O95398 whole entry, looked up): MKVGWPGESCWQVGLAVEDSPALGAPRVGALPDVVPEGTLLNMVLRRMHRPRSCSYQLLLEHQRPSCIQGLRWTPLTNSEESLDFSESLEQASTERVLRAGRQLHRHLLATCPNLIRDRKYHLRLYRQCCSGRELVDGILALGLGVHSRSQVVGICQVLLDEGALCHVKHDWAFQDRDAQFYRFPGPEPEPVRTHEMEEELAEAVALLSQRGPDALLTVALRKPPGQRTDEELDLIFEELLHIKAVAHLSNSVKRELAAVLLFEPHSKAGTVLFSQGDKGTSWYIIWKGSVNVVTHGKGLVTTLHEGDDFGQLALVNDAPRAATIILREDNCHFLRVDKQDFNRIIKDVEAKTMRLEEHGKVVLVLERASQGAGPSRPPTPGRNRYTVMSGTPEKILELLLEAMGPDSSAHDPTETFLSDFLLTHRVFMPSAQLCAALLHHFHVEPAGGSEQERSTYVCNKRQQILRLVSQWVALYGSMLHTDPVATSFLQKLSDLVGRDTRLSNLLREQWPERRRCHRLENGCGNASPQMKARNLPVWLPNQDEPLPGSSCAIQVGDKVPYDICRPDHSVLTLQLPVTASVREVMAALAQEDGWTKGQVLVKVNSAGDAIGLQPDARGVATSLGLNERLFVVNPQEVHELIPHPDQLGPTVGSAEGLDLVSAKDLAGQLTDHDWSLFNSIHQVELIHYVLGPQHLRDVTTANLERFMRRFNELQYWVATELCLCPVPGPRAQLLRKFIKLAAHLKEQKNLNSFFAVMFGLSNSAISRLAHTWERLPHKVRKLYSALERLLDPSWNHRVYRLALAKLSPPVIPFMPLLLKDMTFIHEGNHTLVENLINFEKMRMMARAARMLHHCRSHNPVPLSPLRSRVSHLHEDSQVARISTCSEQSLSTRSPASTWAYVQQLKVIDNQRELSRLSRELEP
Outline: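 Nucleotide exchange uses 100 nM EPAC1, 250 nM RAP1B-BODIPY-GDP and 50 uM GDP, with compounds in a concentration-titration series. After 5 min at room temperature, fluorescence (480 nm ex/540 nm em) is read every 5 min for 30 min. Data are normalized to control ATA and DMSO.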

[3] = biological target: Rap guanine nucleotide exchange factor 3 (Homo sapiens) (UniProt O95398); experiment: Confirmatory qHTS for agonist of cAMP-regulated guanine nucleotide exchange factor 3 (EPAC1) (AID 1645881);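 further: EPAC1 catalysed release of BODIPY-GDP from Rap1B seen as fluorescence loss; 100% = effect of cAMP agonist control; nearly all actives have a fitted effect of over 75% in size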
[4] = biological target: Rap guanine nucleotide exchange factor 4 (Homo sapiens) (UniProt Q8WZA2); experiment: Confirmatory qHTS for agonist of cAMP-regulated guanine nucleotide exchange factor 4 (EPAC2) (AID 1645884);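 further: nucleotide exchange releases bodipy-GDP from Rap1 and this lowers its fluorescence; on the % scale 0 is the no-effect control and ±100 the full control effect; nearly all actives have a fitted effect of over 65% in size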
Rap guanine nucleotide exchange factor 4 (Homo sapiens), sequence (Q8WZA2 whole entry, looked up): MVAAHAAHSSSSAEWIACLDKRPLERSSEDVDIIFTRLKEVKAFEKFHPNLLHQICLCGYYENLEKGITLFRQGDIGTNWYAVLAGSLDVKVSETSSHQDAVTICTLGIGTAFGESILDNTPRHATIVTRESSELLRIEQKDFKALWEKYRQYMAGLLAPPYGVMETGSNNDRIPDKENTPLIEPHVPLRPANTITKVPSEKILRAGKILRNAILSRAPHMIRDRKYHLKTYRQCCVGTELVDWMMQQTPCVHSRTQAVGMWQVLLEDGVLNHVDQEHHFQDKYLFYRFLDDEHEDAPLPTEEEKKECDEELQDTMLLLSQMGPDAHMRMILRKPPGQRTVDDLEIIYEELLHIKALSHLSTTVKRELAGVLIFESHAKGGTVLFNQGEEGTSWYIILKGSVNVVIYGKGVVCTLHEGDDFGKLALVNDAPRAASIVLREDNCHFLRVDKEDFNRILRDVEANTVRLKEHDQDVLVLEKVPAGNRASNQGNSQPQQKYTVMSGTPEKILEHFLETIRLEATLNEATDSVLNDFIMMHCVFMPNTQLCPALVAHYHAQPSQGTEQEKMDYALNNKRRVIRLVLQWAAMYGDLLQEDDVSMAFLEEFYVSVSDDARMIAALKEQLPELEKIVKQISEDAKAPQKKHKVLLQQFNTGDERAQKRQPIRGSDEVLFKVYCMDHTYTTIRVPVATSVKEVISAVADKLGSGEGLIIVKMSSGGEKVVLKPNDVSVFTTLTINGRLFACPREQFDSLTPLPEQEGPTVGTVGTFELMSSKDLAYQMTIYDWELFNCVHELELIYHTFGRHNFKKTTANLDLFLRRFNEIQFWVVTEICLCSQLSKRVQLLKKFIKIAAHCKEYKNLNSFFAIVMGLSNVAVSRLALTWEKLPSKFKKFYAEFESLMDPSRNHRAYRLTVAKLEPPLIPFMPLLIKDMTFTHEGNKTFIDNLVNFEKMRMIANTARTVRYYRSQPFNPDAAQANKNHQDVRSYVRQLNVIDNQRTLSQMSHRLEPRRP

[5] = biological target: Rap guanine nucleotide exchange factor 4 (Homo sapiens) (UniProt Q8WZA2); experiment: Confirmatory qHTS for antagonist of cAMP-regulated guanine nucleotide exchange factor 4 (EPAC2) (AID 1645885); further: potency means the concentration at half of the fitted maximal effect; nearly all actives have a fitted effect of over 25% in size
[6] = biological target: Lysosomal acid glucosylceramidase (Homo sapiens) (UniProt P04062); experiment: Glucocerebrosidase-p2 (AID 348; in the data active means potency below about 10 µM; further: potency means the concentration at half of the fitted maximal effect); settings: purified GBA, blue fluorogenic substrate, 40 min
Outline: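 Compounds titrated from 0.6 nM upwards against 0.2 nM enzyme in pH 5.9 citric acid/KH2PO4, taurocholate, tween-20; blue fluorogenic substrate 80 uM, 40 min room temperature, stopped and read Ex 365/Em 440 for AC50.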

[7] = AP1 Signaling Pathway (AID 357; active means well fitted curve in either direction with a large enough effect, not every such curve was filed as active;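 further: ME-180 reporter cells stimulated with EGF at its EC50 level; on the % scale 0 is the no-effect control and ±100 the full control effect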); settings: ME-180 AP-1-bla reporter, EGF-induced, beta-lactamase ratio, 5 h; at 7.69 µM (top of the series) unless noted
Outline: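 Beta-lactamase reporter under AP-1 response element, ME-180 background. Stimulus: EC50 EGF. Compound exposure 5 h, 37 °C. Detection: CCF4, 2.5 h RT, 460/530 nm. Values: AC50 from titration.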

[8] = biological target: Cytochrome P450 1A2 (Homo sapiens) (UniProt P05177); experiment: p450-cyp1a2 (AID 410; calls by dose curve; further: potency means the concentration at half of the fitted maximal effect)
Cytochrome P450 1A2 (Homo sapiens), sequence (P05177 whole entry, looked up): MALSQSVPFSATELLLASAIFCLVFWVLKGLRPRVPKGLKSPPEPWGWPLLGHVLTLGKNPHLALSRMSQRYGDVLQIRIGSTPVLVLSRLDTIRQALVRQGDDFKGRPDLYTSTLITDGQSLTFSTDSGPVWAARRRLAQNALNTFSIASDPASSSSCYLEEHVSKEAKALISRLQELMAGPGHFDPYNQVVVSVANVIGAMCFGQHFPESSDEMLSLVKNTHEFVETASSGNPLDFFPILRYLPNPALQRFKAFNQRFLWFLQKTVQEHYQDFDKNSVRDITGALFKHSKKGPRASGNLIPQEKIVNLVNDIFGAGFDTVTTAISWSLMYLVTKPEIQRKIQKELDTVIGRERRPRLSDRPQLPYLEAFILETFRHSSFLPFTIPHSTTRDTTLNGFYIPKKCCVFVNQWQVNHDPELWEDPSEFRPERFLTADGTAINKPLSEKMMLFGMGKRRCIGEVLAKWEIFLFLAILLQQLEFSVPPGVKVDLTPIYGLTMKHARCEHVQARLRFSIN
Outline: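 Inhibition was calculated relative to 57 uM furafylline (full inhibition). The reaction used human CYP1A2 at 20nM with Luciferin-ME at its Km, 100uM, driven by an NADPH-regenerating system for 60 min at room temperature.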

[9] = NFAT Signaling Pathway (AID 444; active means well fitted curve in either direction with a large enough effect, not every such curve was filed as active;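 further: carbachol stimulus at about its EC50 of 1 µM final; on the % scale 0 is the no-effect control and ±100 the full control effect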); settings: Jurkat NFAT-bla M1, carbachol, beta-lactamase ratio, 5 h; at 7.69 µM (top of the series) unless noted
Outline: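 Read-out: CCF4 FRET ratio (460 nm/530 nm) after 1 h RT dye loading, used for %activity and AC50 from titration series. Cells: Jurkat NFAT-β-lactamase/M1 line, treated with compound plus 1 uM carbachol for 5 h, 37 °C.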

[10] = Stat Signaling Pathway (AID 446; active means well fitted curve in either direction with a large enough effect, not every such curve was filed as active;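 further: ME-180 cervical cancer cells given 40 pM IL-6 alongside compound; SIE-controlled beta-lactamase reporter measured as 460/530 nm FRET emission ratio; on the % scale 0 is the no-effect control and ±100 the full control effect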); settings: ME-180 (cervical carcinoma) SIE beta-lactamase reporter, IL-6 stimulated, 5 h; at 7.69 µM (top of the series) unless noted
Outline: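 IL-6/STAT signaling read in ME-180 cells via an SIE beta-lactamase reporter. Stimulus was 40 pM IL-6 (its AC50) for 5 hrs, so both activation and inhibition register.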

[11] = biological target: Glucocorticoid receptor (Homo sapiens) (UniProt P04150); experiment: GR-GFP Redistribution (AID 450;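 active means compounds whose dose series gives a full or clear partial fitted curve of increased nuclear translocation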; further: potency means the concentration at half of the fitted maximal effect); settings: U2OS GR-GFP nuclear translocation, laser cytometry, 2 h
Glucocorticoid receptor (Homo sapiens), sequence (P04150 whole entry, looked up, the tested form may be a part): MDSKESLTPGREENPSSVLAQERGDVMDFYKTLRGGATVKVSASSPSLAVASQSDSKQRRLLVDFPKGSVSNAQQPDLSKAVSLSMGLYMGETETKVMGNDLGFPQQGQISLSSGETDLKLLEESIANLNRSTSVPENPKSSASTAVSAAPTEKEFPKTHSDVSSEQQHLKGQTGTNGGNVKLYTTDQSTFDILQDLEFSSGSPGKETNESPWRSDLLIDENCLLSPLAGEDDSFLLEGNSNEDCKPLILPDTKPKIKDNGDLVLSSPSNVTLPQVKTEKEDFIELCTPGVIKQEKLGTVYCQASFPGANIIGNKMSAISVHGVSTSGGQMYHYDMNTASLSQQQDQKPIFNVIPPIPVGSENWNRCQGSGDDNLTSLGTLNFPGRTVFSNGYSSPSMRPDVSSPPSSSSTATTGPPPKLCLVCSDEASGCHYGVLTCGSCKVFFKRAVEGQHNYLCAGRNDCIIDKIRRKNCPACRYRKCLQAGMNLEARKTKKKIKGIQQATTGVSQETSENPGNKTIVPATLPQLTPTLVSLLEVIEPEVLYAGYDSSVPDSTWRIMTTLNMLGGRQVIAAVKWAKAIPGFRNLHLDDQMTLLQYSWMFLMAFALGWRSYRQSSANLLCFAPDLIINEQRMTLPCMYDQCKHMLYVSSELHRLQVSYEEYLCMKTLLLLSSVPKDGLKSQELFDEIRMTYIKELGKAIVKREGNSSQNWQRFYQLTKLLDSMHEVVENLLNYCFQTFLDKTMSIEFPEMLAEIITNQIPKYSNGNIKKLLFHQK

[12] = biological target: Glucocorticoid receptor (Homo sapiens) (UniProt P04150); experiment: GR-EFC Redistribution (AID 451; calls by dose curve; further: potency means the concentration at half of the fitted maximal effect); settings: CHO-K1 GR-EFC translocation, beta-gal luminescence, 2 h
Outline: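 Translocation of GR-ED fusion to nuclear EA restores b-gal, read by luminescence after 1 h room-temperature detection. Engineered CHO-K1 biosensor cells, 1,000/well, exposed 2 h at 37 C to titrations up to 46 uM final.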

[13] = biological target: Mitogen-activated protein kinase 10 (Mus musculus) (UniProt Q61831); experiment: JNK3 AlphaScreen Assay (AID 530; active means well fitted curve in either direction with a large enough effect, not every such curve was filed as active)
Outline: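 Room-temperature AlphaScreen kinase assay; pre-activated HepG2 lysate as JNK3 source, biotin-GST-cJun(1-79) substrate, 10 uM ATP, compound 15 min preincubation.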

[14] = biological target: 3',5'-cyclic-AMP phosphodiesterase 4B (Homo sapiens) (UniProt Q07343); experiment: qHTS Assay for Inhibitors of PDE-IV (AID 607; active means well fitted activation curve with a large enough effect in the main read-out, with a control signal flat, not every such curve was filed as active; further: % of control where 0% means no effect)
Outline: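 Live HEK293 cells with a modified cyclic nucleotide-gated (CNG) channel report intracellular cAMP via membrane-potential dye fluorescence (ex 535/em 590 nm). Endogenous PDE-IV was targeted. Compounds were tested at up to 22.9 uM final; RO 20-1724 100 uM served as control.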

[15] = biological target: Cytochrome P450 2D6 (Homo sapiens) (UniProt P10635); experiment: qHTS Assay for Inhibitors and Substrates of Cytochrome P450 2D6 (AID 891); further: potency means the concentration at half of the fitted maximal effect; nearly all actives have a fitted effect of over 60% in size
Cytochrome P450 2D6 (Homo sapiens), sequence (P10635 whole entry, looked up): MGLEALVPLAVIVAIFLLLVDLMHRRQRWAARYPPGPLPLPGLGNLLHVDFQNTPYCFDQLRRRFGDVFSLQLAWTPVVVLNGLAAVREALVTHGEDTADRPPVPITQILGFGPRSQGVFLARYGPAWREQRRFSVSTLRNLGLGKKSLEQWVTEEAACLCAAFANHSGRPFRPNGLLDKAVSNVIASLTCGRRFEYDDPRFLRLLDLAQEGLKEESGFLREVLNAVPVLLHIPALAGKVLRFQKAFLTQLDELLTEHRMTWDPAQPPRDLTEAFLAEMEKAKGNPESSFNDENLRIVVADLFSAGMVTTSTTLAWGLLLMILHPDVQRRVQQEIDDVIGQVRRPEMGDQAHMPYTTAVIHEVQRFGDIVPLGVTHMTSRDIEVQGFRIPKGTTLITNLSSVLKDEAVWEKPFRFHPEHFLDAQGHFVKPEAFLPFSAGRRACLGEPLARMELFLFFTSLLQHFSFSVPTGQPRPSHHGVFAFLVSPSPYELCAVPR
Outline: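 Human CYP2D6 (5 nM) with 30 uM Luciferin-ME EGE (at Km) in 100 mM KPO4, compound preincubated 10 min, then NADPH regeneration system for 60 min at room temperature. Luciferin read by luminescence; normalized to 1.43 uM quinidine.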

[16] = Confirmation and Secondary Assay for Modulators of Hemoglobin Beta Chain Splicing at IVS2 654 locus (AID 910);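 further: HeLa cells stably carrying EGFP split by mutant beta-globin IVS2-654 intron; per-well total GFP intensity by laser scanning cytometry after 2-day treatment; % of control where 0% means no effect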
Outline: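 Readout: per-well total peak green fluorescence (488 nm ex, 500–520 nm em) from objects 5–250 µm, reflecting correct splicing of an EGFP-654 reporter. Compounds were applied for 2 days at 37 °C to overnight-plated HeLa EGFP-654 cells; controls were DMSO and 500 nM IVS2-654 PNA.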

[17] = Confirmation and Secondary Assay for Modulators of Hemoglobin Beta Chain Splicing at IVS2 705 locus (AID 930);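 further: HeLa cells stably expressing the EGFP-705 splicing reporter; GFP fluorescence per well restored by corrected splicing of the IVS2-705 intron in EGFP; % of control where 0% means no effect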
Outline: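 HeLa IVS2-705 EGFP reporter cells, 500/well, compound 2 d at 37C; correct splicing yields fluorescent EGFP. Control: 500 nM antisense PNA. Read-out: total peak GFP intensity.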

[18] = qHTS Assay for Lipid Storage Modulators (AID 1519; calls by dose curve); settings: Drosophila S3 cells, BODIPY lipid droplet/cell ratio, laser cytometry, cells loaded with oleic acid; for activity change, negative = inhibition: at 57.5 µM (top of the series)
Outline: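 Cells seeded at 5,000 per well were treated with compounds over a concentration series and loaded with oleic acid (400 uM, as added). Lipid droplet fluorescence (488 nm excitation, 500-530 nm channel) was read by laser-scanning cytometry and normalized to 20 uM Triacsin C.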

[19] = biological target: Ubiquitin carboxyl-terminal hydrolase 1 (Homo sapiens) (UniProt O94782); experiment: Inhibitors of USP1/UAF1: Pilot qHTS (AID 504865);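 further: rhodamine fluorescence freed from ubiquitin-rhodamine substrate followed over time; top concentration of the series differs between compounds; on the % scale 0 is the no-effect control and ±100 the full control effect; nearly all actives have a fitted effect of over 35% in size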
Ubiquitin carboxyl-terminal hydrolase 1 (Homo sapiens), sequence (O94782 whole entry, looked up): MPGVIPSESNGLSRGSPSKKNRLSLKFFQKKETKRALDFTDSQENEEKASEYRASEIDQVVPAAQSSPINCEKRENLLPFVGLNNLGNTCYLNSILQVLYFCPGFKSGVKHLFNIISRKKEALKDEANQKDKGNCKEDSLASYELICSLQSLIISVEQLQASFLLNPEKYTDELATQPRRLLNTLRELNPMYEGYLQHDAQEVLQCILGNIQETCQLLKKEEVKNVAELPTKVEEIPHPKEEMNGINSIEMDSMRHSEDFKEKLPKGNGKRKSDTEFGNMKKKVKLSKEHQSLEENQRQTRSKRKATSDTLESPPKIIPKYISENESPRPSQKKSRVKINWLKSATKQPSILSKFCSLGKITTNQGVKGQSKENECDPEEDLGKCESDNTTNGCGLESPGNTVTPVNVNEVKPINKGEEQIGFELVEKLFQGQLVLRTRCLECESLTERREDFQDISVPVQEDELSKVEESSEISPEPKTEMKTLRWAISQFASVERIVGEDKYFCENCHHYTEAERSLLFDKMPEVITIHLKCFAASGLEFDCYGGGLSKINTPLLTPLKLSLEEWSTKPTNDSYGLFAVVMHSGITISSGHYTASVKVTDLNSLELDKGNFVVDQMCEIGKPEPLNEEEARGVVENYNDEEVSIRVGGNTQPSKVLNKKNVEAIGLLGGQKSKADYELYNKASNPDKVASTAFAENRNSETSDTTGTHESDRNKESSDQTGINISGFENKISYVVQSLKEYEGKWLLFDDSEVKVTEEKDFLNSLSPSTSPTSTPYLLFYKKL
Outline: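 Kinetic fluorescence assay: 1nM USP1/UAF1, 15 min compound preincubation, then 150nM Ub-Rho; 480/540 nm.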

[20] = Primary qHTS for small molecule stabilizers of the endoplasmic reticulum resident proteome: Secreted ER Calcium Modulated Protein (SERCaMP) assay (AID 1508630); further: on the % scale 0 is the no-effect control and ±100 the full control effect
Outline: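 GLuc-SERCaMP-expressing SH-SY5Y cells, pretreated 16 h with compound, are challenged with thapsigargin to empty ER calcium stores; after 4 h, coelenterazine is added directly to the medium and luminescence is imaged.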

[21] = biological target: Cytochrome P450 2C19 (Homo sapiens) (UniProt P33261); experiment: qHTS Assay for Inhibitors and Substrates of Cytochrome P450 2C19 (AID 899); further: potency means the concentration at half of the fitted maximal effect; nearly all actives have a fitted effect of over 60% in size
Outline: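 Reactions contain 5nM enzyme, 10uM Luciferin-H EGE (KM) and 50mM KPO4; compound preincubates 10 min at 37C, NADPH regeneration starts turnover for 60 min. Luminescence after detection reagent gives activity.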

[22] = measured here: cell count channel max response
[23] = measured here: lipid channel max response

CC(=O)NC(c1cccs1)c1cc(Cl)c2ccccc2c1O (centres undefined)
inactive: Potency [1] | Potency [2] | outcome [3] | outcome [4]
active: Potency [5] 12 µM

c1nc(N2CCNCC2)c2cc(-c3ccc4c(c3)OCO4)ccc2n1
inactive: Potency [6] > 11.4 µM | activity change, negative = inhibition [7] -9.83% | activity change, negative = inhibition [9] -0.53% | activity, negative = inhibition [10] 1.4% | Potency [11] > 46 µM | Potency [12] > 46 µM | outcome [13] | Potency [14] | outcome [16] | outcome [17] | activity change, negative = inhibition [18] 13.1% | Potency [19] | Potency [1] | Potency [20]
19.9%: max response [18, 23]
active: Potency [8] 2 µM | Potency [15] 2.51 µM
9.51%: max response [18, 22]

Cc1cccc(CNc2ncnc3ccc(-c4ccoc4)cc23)c1
11.4%: max response [18, 22]
inactive: activity change, negative = inhibition [7] -19.9% | activity change, negative = inhibition [9] -14.2% | activity, negative = inhibition [10] -30% | Potency [11] > 46 µM | Potency [12] > 46 µM | outcome [13] | outcome [16] | outcome [17] | activity change, negative = inhibition [18] -3% | Potency [19] | Potency [1] | Potency [20]
active: Potency [8] 3.98 µM | Potency [21] 7.94 µM
6.71%: max response [18, 23]
